Screening results from PubChem.
PLAP act: activators of human placental alkaline phosphatase; AID 696; purified PLAP enzyme, luminescent substrate read-out; active compounds read high; P05187; activation fold at 20 µM; 96,000 compounds, 1.2% hits; in the data active = activation fold above about 2
M1 agonist: M1 muscarinic receptor agonism | B-score at 10 µM | CHO-M1 cells, Fluo-4 calcium fluorescence, agonist mode; active compounds read high | 64,000 compounds, 3% hits;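 active = fluorescence rise, raw or as B-score row- and column-corrected plate score, outside the 99.7% band of its plate's samples, either direction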
Cav3 T inh: blocks human Cav3.2 T-type calcium channel. O95180. Cav3.2-expressing cells, Fluo-4 calcium fluorescence FDSS; active compounds read low. B-score at 10 µM. 100,000 compounds, 4% hits. AID 449739;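 active = single-dose well whose peak fluorescence ratio is a statistical outlier from its plate by either plate-standardised score or position-corrected B-score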
M1 antagonist: M1 muscarinic receptor (rat) antagonism | P08482 | B-score at 10 µM | 64,000 compounds, 3.4% hits | CHO-M1 cells, Fluo-4 calcium, ACh EC80 antagonist mode; active compounds read low | AID 628;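 active = calcium fluorescence response, raw or row-and-column corrected B-score, differing from the plate sample mean either way at a set confidence level, mostly lower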
Her2 expr inh: inhibitors of human Her2 kinase expression; P04626; SKBR-3 HER2 protein level, AlphaScreen, 18-24 h; active compounds read low; HER2 level % of control, % at 10 µM; 65,000 compounds, 0.69% hits; AID 645;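 active = HER2 level under 5% of the carrier-only control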;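 also: lower value means stronger loss of Her2 protein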
Target sequence (P04626 whole entry, looked up): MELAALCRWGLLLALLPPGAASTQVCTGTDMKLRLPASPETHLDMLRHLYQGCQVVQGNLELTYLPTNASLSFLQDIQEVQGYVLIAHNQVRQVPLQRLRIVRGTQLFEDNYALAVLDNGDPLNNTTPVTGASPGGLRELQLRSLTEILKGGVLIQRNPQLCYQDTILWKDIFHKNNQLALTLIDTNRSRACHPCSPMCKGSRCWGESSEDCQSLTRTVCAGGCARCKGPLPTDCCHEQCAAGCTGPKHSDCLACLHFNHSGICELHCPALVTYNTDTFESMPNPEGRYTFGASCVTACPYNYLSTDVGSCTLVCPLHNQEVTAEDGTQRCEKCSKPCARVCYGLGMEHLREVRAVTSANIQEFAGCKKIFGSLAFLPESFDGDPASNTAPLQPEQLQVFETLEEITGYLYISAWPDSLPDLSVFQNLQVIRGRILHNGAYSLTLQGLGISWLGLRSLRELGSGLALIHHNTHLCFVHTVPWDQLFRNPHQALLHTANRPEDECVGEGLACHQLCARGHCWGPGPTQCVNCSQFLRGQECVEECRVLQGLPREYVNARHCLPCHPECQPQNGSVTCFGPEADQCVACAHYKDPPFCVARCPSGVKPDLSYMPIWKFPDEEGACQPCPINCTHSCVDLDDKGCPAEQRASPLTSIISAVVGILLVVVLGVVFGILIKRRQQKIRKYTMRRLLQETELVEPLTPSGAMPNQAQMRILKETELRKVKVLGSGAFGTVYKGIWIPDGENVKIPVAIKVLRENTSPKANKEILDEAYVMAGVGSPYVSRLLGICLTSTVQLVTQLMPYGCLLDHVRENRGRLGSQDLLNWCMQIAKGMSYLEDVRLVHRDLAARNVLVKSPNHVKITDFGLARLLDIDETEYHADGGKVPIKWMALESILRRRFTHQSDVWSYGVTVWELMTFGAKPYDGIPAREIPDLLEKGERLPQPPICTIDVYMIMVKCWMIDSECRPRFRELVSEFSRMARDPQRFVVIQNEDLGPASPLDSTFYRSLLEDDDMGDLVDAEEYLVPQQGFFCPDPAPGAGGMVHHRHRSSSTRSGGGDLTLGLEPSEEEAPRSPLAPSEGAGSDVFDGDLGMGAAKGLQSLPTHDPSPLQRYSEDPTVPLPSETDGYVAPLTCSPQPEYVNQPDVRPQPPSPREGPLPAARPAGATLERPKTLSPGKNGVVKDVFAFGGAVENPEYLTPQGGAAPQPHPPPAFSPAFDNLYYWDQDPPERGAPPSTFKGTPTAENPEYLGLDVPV
Hits are given with their value; n = inactive; x = no result given. An excerpt weighted towards active compounds, which were near 7.9% of everything screened.

SMILES | PLAP act | M1 agonist | Cav3 T inh | M1 antagonist | Her2 expr inh
c1ccc2[nH]c(NC3=NCCC3)nc2c1 | 2.1 | n | n | n | n
CCN(CC)C(=O)N1CCN(S(=O)(=O)c2ccc(C)cc2)CC1 | n | x | n | x | x
CCOC(=O)c1sc2nc(N3CCOCC3)c3c(c2c1N)CCCC3 | n | n | n | n | n
CCOc1ccccc1OCCCCCc1c(C)n[nH]c1C | n | n | -3.6 | n | n
CSc1nc2n(n1)C(c1ccccn1)C1=C(CC(C)(C)CC1=O)N2 (stereo not given) | n | x | n | x | x
O=C(NC1CCCCCC1)C1CC(=O)N(Cc2ccccc2)C1 (stereo not given) | n | n | n | n | n
Cc1c(Cl)cccc1NC(=S)NCCC(C)C | n | x | n | x | x
N#Cc1c(NC(=O)CN2CCOCC2)oc(-c2ccccc2)c1-c1ccccc1 | n | n | n | n | n
Cc1cccc(C)c1NC(=O)CSc1nnc(-c2ccoc2C)n1CCc1ccccc1 | n | n | n | n | n
O=C(Nc1cccc(NC(=O)c2cccs2)c1)c1ccco1 | n | n | n | n | n
CCCN(CCC)C(=O)CSc1nc2ccccc2c(=O)n1CC1COc2ccccc2O1 (stereo not given) | n | x | -5.9 | x | x
CCOC(=O)c1ccc(N=c2sc(C(=O)OC)cc(=O)n2CCCN2CCOCC2)cc1 | n | n | n | n | n
CCN1C(=O)N[C@@H](c2cccc(C(F)(F)F)c2)[C@@H](C(=O)OC)[C@H]1C | x | x | n | x | x
CCOc1cc(NC2CS(=O)(=O)CC2O)c(OCC)cc1NC(=O)c1ccccc1 (stereo not given) | n | n | n | 2.6 | n
Cc1nnc(NC(=O)CSc2nnc(CCc3nc4ccccc4[nH]3)n2C)s1 | 2.1 | n | n | n | n
CCOc1cc(C(c2c(C)[nH][nH]c2=O)c2c(C)[nH][nH]c2=O)ccc1OC(=O)c1cccc([N+](=O)[O-])c1 | n | x | n | x | x
COC(=O)C1CN(S(=O)(=O)c2ccccc2)CCN1S(=O)(=O)c1ccccc1 (stereo not given) | n | x | n | x | x
S=C(Nc1ccccn1)c1ccccn1 | 2.4 | n | x | n | n
O=C(Nc1nc2n(n1)C(c1ccc(Cl)cc1)CC(c1ccc(Cl)cc1)N2)c1ccco1 (stereo not given) | n | n | -5.3 | n | n
CCOC(=O)C1=C(CC)Nc2ccccc2N=C1NC(=O)c1cc(S(=O)(=O)N(C)C)ccc1Cl | n | x | n | x | x
COc1ccccc1CNC(=O)c1cnn2c(C(F)F)cc(C)nc12 | n | x | n | x | x
COc1ccccc1-c1nnc(NC(=O)c2ccc(S(=O)(=O)N(C)Cc3ccccc3)cc2)o1 | x | n | -5.8 | n | n
Cc1ccc2c(c1)N(CCCC(=O)NCCCN1CCCC1=O)C(=O)CO2 | x | n | x | n | n
O=C(Nc1ccc(S(=O)(=O)N2CCOCC2)cc1)c1ccc(Cl)cc1 | x | n | n | n | n
NC(=O)NC(CCC(=O)O)C(=O)O (stereo not given) | x | x | n | x | x
SMILES | PLAP act | M1 agonist | Cav3 T inh | M1 antagonist | Her2 expr inh
O=C(Nc1ccc(Cc2ccncc2)cc1)c1ccc(Cl)c([N+](=O)[O-])c1 | n | x | -8.7 | x | x
Cc1ccc(OCC(=O)Nc2oc(-c3ccccc3)c(-c3ccccc3)c2C#N)cc1 | x | x | -7.54 | x | x
Cc1ccccc1OCCCN1CCCC1 | n | n | n | n | n
COc1ccc(CCn2c(C)c(C(C)=O)c3cc(OC(=O)c4ccco4)ccc32)cc1OC | n | x | n | x | x
COc1ccc(N2CCN(CCNC(=O)c3ccc(NC(=O)C4CCCO4)cc3)CC2)cc1 (stereo not given) | n | -2.8 | n | n | n
CCOC(=O)c1c(CSC(=N)N)n(-c2ccc(C)cc2)c2cc(Br)c(OC(C)=O)cc12 | n | x | -5.6 | x | x
COc1ccccc1CNC(=O)C(CC(C)C)NC(=O)C1CCC(C)CC1 (stereo not given) | n | x | -5.8 | x | x
Cc1cc(N2CCOCC2)n2nc(C)c(-c3ccccc3)c2n1 | n | n | 3.8 | n | n
O=[N+]([O-])c1ccc(NCCNS(=O)(=O)c2ccccc2)c(C(F)(F)F)c1 | n | x | -4.9 | x | x
